# From the supplement of paper PMC6555819
# Key:
# Test in all cases: PBM binding z-score (relative to random genomic background probes); higher = stronger binding; sequences stand for … in GC…GCGATTGACAGCGTAGAATGAAGG
# [1] = tested on: FXR:RXRa (NR concentration 270 nM, RXRa partner concentration 90 nM)
# Procedure, shortened: (§1)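 On custom Agilent 4×180K arrays, double-stranded probes with 34-nt variable regions carried direct-repeat seeds, single-nucleotide variants, half-site ablations or random human genomic background. Ligand-free nuclear receptor dimers were applied for 1 h, and binding was read with antibodies against each partner (one per run). Binding z-scores come from regression-normalized fluorescence, with the random background probes as reference.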
# [2] = tested on: LXRa:RXRa (NR concentration 270 nM, RXRa partner concentration 90 nM)
# Procedure, shortened: as §1
# [3] = tested on: LXRa homodimer (NR concentration 270 nM)
# Procedure, shortened: as §1
# [4] = tested on: LXRb:RXRa (NR concentration 270 nM, RXRa partner concentration 90 nM)
# Procedure, shortened: as §1
# [5] = tested on: LXRb homodimer (NR concentration 270 nM)
# Procedure, shortened: as §1
# [6] = tested on: PPARa:RXRa (NR concentration 270 nM, RXRa partner concentration 90 nM)
# Procedure, shortened: as §1
# [7] = tested on: PPARg:RXRa (NR concentration 180 nM, RXRa partner concentration 90 nM)
# Procedure, shortened: as §1
# [8] = tested on: PPARg:RXRa 270nM:90nM, anti-RXR (NR concentration 270 nM, RXRa partner concentration 90 nM)
# Procedure, shortened: as §1
# [9] = tested on: PPARg:RXRa 30nM:10nM, anti-RXR (NR concentration 30 nM, RXRa partner concentration 10 nM)
# Procedure, shortened: as §1
# [10] = tested on: PPARg:RXRa 90nM:30nM, anti-RXR (NR concentration 90 nM, RXRa partner concentration 30 nM)
# Procedure, shortened: as §1
# [11] = tested on: PPARg:RXRa DBDmut IVT, anti-RXR (DBD mutation: RXRa K156A/R161A, NR concentration 270 nM, RXRa partner concentration 90 nM)
# Procedure, shortened: as §1
# [12] = tested on: PPARg:RXRa IVT, anti-PPARg (NR concentration 270 nM, RXRa partner concentration 90 nM)
# Procedure, shortened: as §1
# [13] = tested on: PPARg DBDmut:RXRa IVT, anti-PPARg (DBD mutation: PPARg1 K132A/R137A, NR concentration 270 nM, RXRa partner concentration 90 nM)
# Procedure, shortened: as §1
# [14] = tested on: PPARg DBDmut IVT, anti-PPARg (DBD mutation: PPARg1 K132A/R137A, NR concentration 270 nM)
# Procedure, shortened: as §1
# [15] = tested on: PPARg homodimer (NR concentration 180 nM)
# Procedure, shortened: as §1
# [16] = tested on: PXR:RXRa (NR concentration 270 nM, RXRa partner concentration 90 nM)
# Procedure, shortened: as §1
# [17] = tested on: PXR homodimer (NR concentration 270 nM)
# Procedure, shortened: as §1
# [18] = tested on: RARa:RXR (NR concentration 270 nM, RXRa partner concentration 90 nM)
# Procedure, shortened: as §1
# [19] = tested on: RARa homodimer (NR concentration 270 nM)
# Procedure, shortened: as §1
# [20] = tested on: RARb:RXRa (NR concentration 270 nM, RXRa partner concentration 90 nM)
# Procedure, shortened: as §1
Sequence,PBM binding z-score [1],PBM binding z-score [2],PBM binding z-score [3],PBM binding z-score [4],PBM binding z-score [5],PBM binding z-score [6],PBM binding z-score [7],PBM binding z-score [8],PBM binding z-score [9],PBM binding z-score [10],PBM binding z-score [11],PBM binding z-score [12],PBM binding z-score [13],PBM binding z-score [14],PBM binding z-score [15],PBM binding z-score [16],PBM binding z-score [17],PBM binding z-score [18],PBM binding z-score [19],PBM binding z-score [20]
TCTATTAGTTGAAGGGCCACCGACGAGTCCGTTT,0.67,0.709,0.433,0.782,0.195,0.892,0.0935,2.33,3.78,3.03,2.33,0.338,0.273,0.346,1.31,0.576,0.557,0.817,1.15,1.07
GCTTGTAGAGCAAGGTTAAGAAAGACTAAGCTAA,-0.0313,0.442,-0.567,0.174,-1.28,1.5,1.41,2.77,0.817,2.03,2.64,1.72,-0.693,-0.41,-0.216,0.206,-0.546,0.613,-0.213,0.514
CGTTAAAGTTCAACTAAGGTAACGTAAAGCACGC,7.01,6.26,4.48,4.01,1.89,4.8,3.71,4.36,1.66,3.27,0.607,1.7,1.25,1.18,2.84,5.26,3.31,3.9,1.26,5.17
CGTCAAAATTCAACTAAGGTAACGTAAAGCACGC,0.963,0.314,0.303,0.543,0.0502,0.568,0.569,0.127,-0.0256,0.246,-0.174,0.543,0.555,1.22,-0.0431,0.326,0.413,1.71,1.69,0.577
CGTCCCAGGTCAGAGAGGTCAGTGAATGCCGAGT,4.31,4.12,2.6,3.58,0.209,3.75,2.21,2.76,0.0256,1.76,1.78,2.54,-0.171,-0.892,3.01,5.38,10.2,4.83,0.426,4.48
CTACCAAGGTGAACAAGTTCGTTGATTACTATTC,0.442,0.532,0.164,0.939,-0.333,1.49,0.367,0.665,-0.0232,0.145,2.33,2.42,0.0227,0.729,0.895,2.81,4.46,0.986,0.313,1.55
TCGAGTCGGTTAGTCGGGGCATTCAGCCAACATA,-0.133,-0.389,-0.468,0.0657,-0.884,0.295,-0.72,0.168,0.645,0.378,0.436,-0.0905,-0.814,-1.24,-0.388,-0.0849,-0.566,-0.027,-1.36,-0.00486
CCGAGTAGGTTATGGGGCATTCGGGCAACGGTGA,0.24,0.637,0.00114,0.528,-0.313,2.4,3.36,4.85,2.16,4.57,2.83,3.88,-0.19,-0.259,0.492,0.00674,-0.383,0.377,-0.149,1.1
ATCGAAAGGTCGTGAGGTGCGTATACAGAAAGGC,5.17,3.73,-0.157,2.99,-0.0634,5.18,3.39,3.76,1.13,2.4,0.0193,1.75,0.734,0.404,1.37,2.98,0.197,3.01,0.318,3.85
ATGTCTAGGTAAGACTCAGTTCAGTGAAGAACGC,-0.0311,0.274,0.049,-0.259,-0.00137,-0.0837,0.0566,0.15,-0.029,-0.0514,0.955,0.996,0.297,0.538,0.433,0.668,1.4,-0.0923,0.712,0.132
TCTCGGAGGACACGAAGGTCAGAGCATTCCAGAG,1.29,0.948,0.206,0.97,-0.998,1.88,0.742,1.63,2.05,1.74,1.39,1.39,-0.898,-1.01,0.93,1.74,0.89,1.61,0.282,3.07
ATACCAAAGTGATCGTGAGGTCGTTGATACTAAC,1.23,0.707,0.848,0.923,-0.182,0.935,0.235,0.258,0.0966,-0.173,-0.498,0.345,0.693,0.857,0.565,1.86,1.59,1.59,0.386,0.514
CGTCCAAGGTCAAAGTTCAGTGAAGAGATGACGG,7.9,6.35,3.82,5.48,2.19,6.47,9.06,8.05,6.19,8.24,3.41,5.08,0.409,1.29,3.79,6.59,3.31,8.01,1.47,5.44
